Where “and” joins values, the source holds several entries; their conditions need not be identical. Equal entries are not always repeated. Results filed as inconclusive are left out. Calls of active or inactive are those of the source. Unless noted, the rule behind the calls is not given here.
Legend:
[1] = system: Neuropilin-2 / VEGF-C interaction (human); assay: small molecules blocking Neuropilin-2/VEGF-C interaction – biochemical, microplate binding format, z-score (AID 743281); conditions: microplate NRP2/VEGF-C binding assay; stronger effect = lower value
[2] = viability loss in pontine glioma line – cell-based, SU-DIPG-XVII, MIPE5.0, CellTiter-Glo, qHTS, dose response (AID 1347060; cut-off not given, nearly all actives have AC50 up to about 26 µM;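 for AC50: cells exposed to compound for 48 hours before viability readout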); conditions: CellTiter-Glo ATP luminescence
[3] = viability loss in pontine glioma line – cell-based, JHH-DIPG-1, MIPE4.0, CellTiter-Glo, qHTS, dose response (AID 1347062; cut-off not given, nearly all actives have AC50 up to about 27 µM); conditions: JHH-DIPG-1 viability, CellTiter-Glo ATP luminescence
[4] = viability loss in pontine glioma line – cell-based, SU-DIPG-IV, MIPE4.0, CellTiter-Glo, qHTS, dose response (AID 1347063; cut-off not given, nearly all actives have AC50 up to about 30 µM;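 note: compound exposure lasted 48 hours before the viability readout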); conditions: CellTiter-Glo ATP luminescence
[5] = viability loss in pontine glioma line – cell-based, SU-DIPG-XXV, MIPE5.0, CellTiter-Glo, qHTS, dose response (AID 1347065; cut-off not given, nearly all actives have AC50 up to about 26 µM;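 note: cells exposed to compound for 48 hours before ATP readout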); conditions: CellTiter-Glo ATP luminescence
[6] = growth inhibition of DIPG cells – cell-based, MIPE4.0 library, CellTiter-Glo luminescence, qHTS (AID 1347066; cut-off not given, nearly all actives have AC50 up to about 30 µM;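 note: cells exposed to compound for 48 hours before readout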); conditions: SU-DIPG-VI viability, CellTiter-Glo ATP luminescence
[7] = JHH-DIPG-1 glioma cell viability, MIPE5.0 library, CellTiter-Glo luminescence, qHTS (AID 1347067; cut-off not given, nearly all actives have AC50 up to about 26 µM;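 note: cells exposed to compound for 48 hours before readout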); conditions: JHH-DIPG-1 glioma viability, CellTiter-Glo ATP luminescence
[8] = growth inhibition of DIPG cells – cell-based, MIPE5.0 library, qHTS (AID 1347068; cut-off not given, nearly all actives have IC50 up to about 30 µM); conditions: SU-DIPG-XXV viability
[9] = compounds altering HSF1 focus formation in cells – imaging, Selleck Cancer Library (AID 1347162; in the data active = plate-normalised HSF1 focus index below about 0.46); conditions: human cells, HSF1 nuclear foci imaging, at 10 µM; SSMD: measured here: HSF1 foci SSMD mean; cell count: measured here: cell number; plate-normalised HSF1 focus index: stronger effect = lower value
[10] = molecular target: ATP-dependent translocase ABCB1 (Homo sapiens) (UniProt P08183); assay: P-glycoprotein substrate transport blockade – cell-based (AID 377; in the data active = fluorescence slope change above about 50%); conditions: MDR1-expressing cells, fluorescent substrate accumulation slope; stronger effect = higher value; concentration not given here
ATP-dependent translocase ABCB1 (Homo sapiens), sequence (P08183 whole entry, looked up): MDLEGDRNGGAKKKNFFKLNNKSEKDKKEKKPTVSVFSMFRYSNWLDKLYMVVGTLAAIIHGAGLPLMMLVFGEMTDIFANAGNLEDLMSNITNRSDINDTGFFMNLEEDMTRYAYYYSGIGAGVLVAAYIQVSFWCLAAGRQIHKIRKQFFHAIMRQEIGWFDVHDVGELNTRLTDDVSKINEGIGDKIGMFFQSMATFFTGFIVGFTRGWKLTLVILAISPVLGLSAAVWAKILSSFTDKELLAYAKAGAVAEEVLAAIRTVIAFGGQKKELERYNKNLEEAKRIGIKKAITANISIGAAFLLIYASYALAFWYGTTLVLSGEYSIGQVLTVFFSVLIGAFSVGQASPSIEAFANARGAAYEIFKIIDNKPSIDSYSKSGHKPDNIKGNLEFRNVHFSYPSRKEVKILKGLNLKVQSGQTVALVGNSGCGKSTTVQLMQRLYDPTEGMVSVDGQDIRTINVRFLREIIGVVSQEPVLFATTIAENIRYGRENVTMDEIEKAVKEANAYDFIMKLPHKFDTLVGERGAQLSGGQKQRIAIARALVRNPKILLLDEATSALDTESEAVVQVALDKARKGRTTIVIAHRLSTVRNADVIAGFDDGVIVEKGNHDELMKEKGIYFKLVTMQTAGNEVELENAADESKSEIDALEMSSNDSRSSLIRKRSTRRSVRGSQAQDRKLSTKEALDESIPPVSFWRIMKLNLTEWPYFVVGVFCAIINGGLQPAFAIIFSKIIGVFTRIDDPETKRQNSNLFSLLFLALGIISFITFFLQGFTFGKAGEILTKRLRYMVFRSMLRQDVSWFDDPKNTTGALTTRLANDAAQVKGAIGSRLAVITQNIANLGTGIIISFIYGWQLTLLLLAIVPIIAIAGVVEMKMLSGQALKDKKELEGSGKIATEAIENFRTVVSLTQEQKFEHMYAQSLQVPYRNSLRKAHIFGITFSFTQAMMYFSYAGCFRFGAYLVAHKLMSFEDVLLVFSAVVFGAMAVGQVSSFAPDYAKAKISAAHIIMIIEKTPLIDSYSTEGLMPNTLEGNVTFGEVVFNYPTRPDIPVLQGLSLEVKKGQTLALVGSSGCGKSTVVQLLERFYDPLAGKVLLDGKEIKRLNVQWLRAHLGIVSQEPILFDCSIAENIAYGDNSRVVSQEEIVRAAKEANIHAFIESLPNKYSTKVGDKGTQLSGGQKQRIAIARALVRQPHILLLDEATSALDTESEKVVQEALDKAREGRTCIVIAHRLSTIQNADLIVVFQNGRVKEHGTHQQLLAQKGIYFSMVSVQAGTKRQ

[11] = GFP-Q80 aggregate reduction, neuronal-like cells, cell-based, NGF-treated PC12, GFPQ80 (AID 1614); conditions: PC12 NGF-treated GFP-polyQ80 inclusion reduction;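 note: lower means fewer inclusions and 0 means no inclusions at all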
[12] = compounds altering circadian rhythm period length – cell-based, LOPAC library, luminescence reporter (AID 2774); conditions: circadian reporter cells, at 7 µM, actives lie on both sides;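 note: values are relative to mean of DMSO wells on each plate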
[13] = system: Hepatitis C virus NS3 helicase; assay: blockers of NS3h binding to ssDNA – biochemical, fluorescence polarization, LOPAC1280 library, primary screen (AID 687035; in the data active = inhibition above about 37%); conditions: Purified HCV NS3 helicase, Cy5-dT15 ssDNA binding fluorescence polarization; stronger effect = higher value; concentration not given here
[14] = compounds altering Cy5-DNA-NS3h complex signal – biochemical, LOPAC1280, artefact control for HCV NS3 helicase inhibitor project (AID 687037); conditions: Cy5-DNA-NS3h complex fluorescence interference counterscreen
[15] = viability loss in pontine glioma line – cell-based, SU-DIPG-XIII, MIPE5.0, CellTiter-Glo, qHTS, dose response (AID 1347064; cut-off not given, nearly all actives have AC50 up to about 23 µM;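 note: cells exposed to compound for 48 hours before the viability read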); conditions: CellTiter-Glo ATP luminescence
[16] = blockers of cellular phospholipid synthesis – cell-based, LOPAC library, screen 4, primary screen (AID 1347384); conditions: animal cells, phospholipid biosynthesis inhibition screen; at 10 µM
[17] = growth inhibition, single agent or in combination, cell-based, chromothripsis tumors, cisplatin or BGB combos (AID 1671449; in the data active = inhibition above about 80%;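 note: cells exposed for 96 hours; 0% = vehicle DMSO and 100% = killing by high DMSO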); conditions: LFS_MB_P medulloblastoma cells
[18] = growth inhibition, single agents and combos, ICB984, cell-based, cisplatin or BGB combos, synergistic combos for chromothripsis tumors (AID 1671451); conditions: ICB984 medulloblastoma cells, drug combinations, stronger effect = higher value;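 note: cells exposed for 96 hours before readout; 0% = vehicle DMSO and 100% = killing by high DMSO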

## CN(CCOc1ccc(CC2SC(=O)NC2=O)cc1)c1ccccn1 (centres undefined)
[1]
  z-score: 0.0365 (inactive) and -0.614 (inactive)
[2]
  outcome: inactive
[3]
  outcome: inactive
[4]
  outcome: inactive
[5]
  outcome: inactive
[6]
  outcome: inactive
[7]
  outcome: inactive
[8]
  outcome: inactive
[9]
  SSMD: 2.43
  cell count: 7680
  plate-normalised HSF1 focus index: 1.15 (inactive)

## CO[C@@]1(NC(=O)Cc2cccs2)C(=O)N2C(C(=O)O)=C(COC(N)=O)CS[C@@H]21
[10]
  fluorescence slope change: 94% (active)
[11]
  inclusion score: 2

## OCCN1CCN(CCCN2c3ccccc3Sc3ccc(C(F)(F)F)cc32)CC1
[10]
  fluorescence slope change: 91.3% (active)
[12]
  period change: 0.01 h (inactive)
[13]
  inhibition: -2% (inactive)
[14]
  fluorescence ratio (interference): 0.9 (inactive)
[1]
  z-score: 0.247 (inactive)
[2]
  AC50: 10.5 µM (active)
[4]
  AC50: 18.7 µM (active)
[15]
  AC50: 9.34 µM (active)
[5]
  AC50: 7.42 µM (active)
[7]
  AC50: 3.72 µM (active)
[16]
  outcome: inactive

## NS(=O)(=O)c1cc2c(cc1C(F)(F)F)NC(Cc1ccccc1)NS2(=O)=O (centres undefined)
[10]
  fluorescence slope change: 16.6% (inactive)
[11]
  inclusion score: 2

## CC(C)(C)NCC(O)COc1cccc2c1C[C@H](O)[C@H](O)C2 (some centres undefined)
[10]
  fluorescence slope change: 55.3% (active)
[11]
  inclusion score: 2

## CCn1cc(C(=O)O)c(=O)c2cc(F)c(N3CCN(C)CC3)cc21
[1]
  z-score: -1.05 (inactive)
[2]
  outcome: inactive
[3]
  outcome: inactive
[4]
  outcome: inactive
[6]
  outcome: inactive
[8]
  outcome: inactive
[17]; at 0.5 µM, stronger effect = higher value
  inhibition: -3.22% (inactive) and -29% (inactive)
[17]; measured here: combination with BGB IC20, at 0.005 µM
  inhibition: 13.2% and 24%
[17]; measured here: combination with BGB IC40, at 0.005 µM
  inhibition: -32.6% and 8.85%
[17]; measured here: combination with BGB IC40, at 0.05 µM
  inhibition: 12.2% and 6.61%
[17]; measured here: combination with cisplatin, at 0.5 µM, stronger effect = higher value
  inhibition: -21.7% and -50.8%
[17]; measured here: combination with cisplatin, at 5 µM, stronger effect = higher value
  inhibition: -2.03% and -14%
[18]; BGB IC20 combo, at 0.005 µM
  inhibition: -18.1% and 6.69%
[18]; BGB IC40 combo, at 0.005 µM
  inhibition: -42.4% and -0.345%
[18]; BGB IC40 combo, at 0.05 µM
  inhibition: -41% and 23.4%
[18]; at 0.5 µM
  inhibition: -41.8% (inactive) and -20.7% (inactive)
[18]; cisplatin combo, at 0.05 µM
  inhibition: -41% and 21.2%
[18]; cisplatin combo, at 0.5 µM
  inhibition: -53.3% and -24%
[18]; cisplatin combo, at 5 µM
  inhibition: -34.1% and -14.2%
[18]; measured here: 5 uM single agent, at 5 µM
  inhibition: -3.29% and -1.89%

## CCN(CC)CCOC(=O)C1(C2CCCCC2)CCCCC1
[12]
  period change: 0.005 h (inactive)
[13]
  inhibition: -4% (inactive)
[14]
  fluorescence ratio (interference): 1 (inactive)
[16]
  outcome: inactive

## CN(C)CCCN1c2ccccc2Sc2ccc(Cl)cc21
[12]
  period change: -0.035 h (inactive)
[13]
  inhibition: -2% (inactive)
[14]
  fluorescence ratio (interference): 1 (inactive)
[16]
  outcome: inactive

## CC(C)(C)NCC(O)c1cc(O)cc(O)c1 (centres undefined)
[10]
  fluorescence slope change: 23.2% (inactive)
[11]
  inclusion score: 2
[12]
  period change: 0.03 h (inactive)
[13]
  inhibition: -2% (inactive)
[14]
  fluorescence ratio (interference): 1 (inactive)
[16]
  outcome: inactive

## Cc1nc2ccccn2c(=O)c1CCN1CCC(C(=O)c2ccc(F)cc2)CC1
[12]
  period change: -0.415 h (inactive)
[13]
  inhibition: -3% (inactive)
[14]
  fluorescence ratio (interference): 1 (inactive)
[1]
  z-score: -1.94 (inactive)
[16]
  outcome: inactive

## CCN(CC)CCNC(=O)c1ccc(N)cc1
[11]
  inclusion score: 2
[12]
  period change: 0.185 h (inactive)
[13]
  inhibition: -2% (inactive)
[14]
  fluorescence ratio (interference): 1 (inactive)
[16]
  outcome: inactive

## Cc1ccc(Cl)c(Nc2ccccc2C(=O)O)c1Cl
[10]
  fluorescence slope change: 27.6% (inactive)
[11]
  inclusion score: 2
[12]
  period change: 0.13 h (inactive)
[13]
  inhibition: 0% (inactive)
[14]
  fluorescence ratio (interference): 1 (inactive)
[16]
  outcome: inactive

## c1ccc2c(c1)CCCC2C1=NCCN1 (centres undefined)
[10]
  fluorescence slope change: 13.8% (inactive)
[11]
  inclusion score: 2
[12]
  period change: -0.02 h (inactive)
[13]
  inhibition: -3% (inactive)
[14]
  fluorescence ratio (interference): 1 (inactive)
[16]
  outcome: inactive

## CCCCNC(=O)NS(=O)(=O)c1ccc(C)cc1
[11]
  inclusion score: 2
[12]
  period change: 0 h (inactive)
[13]
  inhibition: -5% (inactive)
[14]
  fluorescence ratio (interference): 1 (inactive)
[16]
  outcome: inactive

## O=C1NC(=O)C(c2ccccc2)(c2ccccc2)N1
[11]
  inclusion score: 2
[12]
  period change: 0.02 h (inactive)
[13]
  inhibition: 1% (inactive)
[14]
  fluorescence ratio (interference): 1 (inactive)
[16]
  outcome: inactive

## Cc1onc(-c2c(Cl)cccc2Cl)c1C(=O)N[C@@H]1C(=O)N2[C@@H]1SC(C)(C)[C@@H]2C(=O)O
[10]
  fluorescence slope change: 74.3% (active)
[11]
  inclusion score: 2

## C[C@H](CS)C(=O)N1CCC[C@H]1C(=O)O
[11]
  inclusion score: 2
[12]
  period change: 0.01 h (inactive)
[13]
  inhibition: 0% (inactive)
[14]
  fluorescence ratio (interference): 1 (inactive)
[16]
  outcome: inactive

## C=C(CC)C(=O)c1ccc(OCC(=O)O)c(Cl)c1Cl
[10]
  fluorescence slope change: 85.9% (active)

## NC(=O)N1c2ccccc2C=Cc2ccccc21
[11]
  inclusion score: 2
[12]
  period change: 0.01 h (inactive)
[13]
  inhibition: -1% (inactive)
[14]
  fluorescence ratio (interference): 1 (inactive)
[16]
  outcome: inactive

## CC(=O)CCCCn1c(=O)c2c(ncn2C)n(C)c1=O
[10]
  fluorescence slope change: 121% (active)
[11]
  inclusion score: 2
[12]
  period change: 0.02 h (inactive)
[13]
  inhibition: -4% (inactive)
[14]
  fluorescence ratio (interference): 1 (inactive)
[1]
  z-score: -0.728 (inactive)
[16]
  outcome: inactive

## CCOC(=O)[C@H](CCc1ccccc1)N[C@@H](C)C(=O)N1Cc2ccccc2C[C@H]1C(=O)O
[11]
  inclusion score: 2.5

## CN(C)CCC=C1c2ccccc2CCc2ccccc21
[12]
  period change: 0.175 h (inactive)
[13]
  inhibition: -5% (inactive)
[14]
  fluorescence ratio (interference): 0.9 (inactive)
[16]
  outcome: inactive

## CN(C)C(=O)Oc1ccc[n+](C)c1
[11]
  inclusion score: 2
[12]
  period change: 0.015 h (inactive)
[13]
  inhibition: -1% (inactive)
[14]
  fluorescence ratio (interference): 1 (inactive)
[16]
  outcome: inactive

## OCCN1CCN(CCCN2c3ccccc3Sc3ccc(Cl)cc32)CC1
[10]
  fluorescence slope change: 181% (active)
[12]
  period change: -0.035 h (inactive)
[13]
  inhibition: -1% (inactive)
[14]
  fluorescence ratio (interference): 1 (inactive)
[16]
  outcome: inactive

## OC(CCN1CCCCC1)(c1ccccc1)C1CCCCC1 (centres undefined)
[10]
  fluorescence slope change: 66% (active)
[12]
  period change: 0 h (inactive)
[13]
  inhibition: 0% (inactive)
[14]
  fluorescence ratio (interference): 1 (inactive)
[16]
  outcome: inactive
